Source: PubChem BioAssay AID493240 (Broad Institute, 2011)
Screen size: about 1,300 compounds; about 270 (21%) were called active. Only a sample is shown. Results with a measured potency or affinity are listed apart. Unmarked numbers belong to inactive results. How the calls were made is not given here.

Assay: cytotoxicity in parental SK-MEL-5 melanoma cells – cell-based, CellTiter-Glo, cherry-picked, set 3, orthogonal assay for MITF inhibitor project, dose response (AID 493240)
Details: SK-MEL-5 viability, ATP luminescence (CellTiter-Glo), 24 h; series mostly up to 35 µM; activity change, negative = viability loss: at the top concentration

Row | SMILES | activity change, negative = viability loss
1 | NC(=O)c1cc([N+](=O)[O-])ccc1NCc1ccc(N)cc1 | 3.12%
2 | COc1ccc(-c2csc(Nc3ccccn3)n2)cc1OC | -13.8%
3 | CC1CCN(C(=O)c2cc3ccccc3o2)CC1 | -11.1%
4 | c1ccc(-c2cn3nc4c(nc3n2)CCCC4)cc1 | -35.1%
5 | Cc1ccc(S(=O)(=O)CC(CN2CCCCC2)N2CCCCC2)cc1 (configuration not stated) | -2.19%
6 | O=S(=O)(CC(CN1CCCCC1)N1CCCCC1)c1ccc2ccccc2c1 (configuration not stated) | -29.1%
7 | O=C(Nc1ccccc1F)C(=O)Nc1cccc2ccccc12 | -13.7%
8 | c1ccc(-n2ncc3c(NCc4cccs4)ncnc32)cc1 | -8.94%
9 | COc1cccc(/C=N/Nc2ncnc3c2ncn3Cc2ccccc2)c1O | -8.13%
10 | COc1cccc(C(=O)Nc2ccc3c(cc2=O)[C@@H](NC(C)=O)CCc2cc(OC)c(OC)c(OC)c2-3)c1 | -14.7%
11 | CCc1nc2oc3ccc(C)cc3c(=O)c2cc1C(=O)OC | -4.95%
12 | Cc1cc(C(=O)O/N=C(\N)c2ccncc2)ccc1[N+](=O)[O-] | -0.835%
13 | CNC(=O)COC(=O)c1ccccc1C(=O)c1ccc(Cl)c([N+](=O)[O-])c1 | -28%
14 | CCCNC(=O)COC(=O)c1ccccc1C(=O)c1ccc(Cl)c([N+](=O)[O-])c1 | -47.9%
15 | O=C(COC(=O)c1ccc(F)c([N+](=O)[O-])c1)NC(=O)NCc1ccccc1 | -12%
16 | CCC(=O)Nc1cc(C(=O)OCC(=O)c2ccccc2Cl)ccc1C | -6.58%

Row | SMILES | activity change, negative = viability loss
17 | O=C(COC(=O)c1ccccc1C(=O)c1ccc(Cl)c([N+](=O)[O-])c1)NC1CC1 | -33.4%
18 | CC(=O)OCCNc1cc(Sc2nc3ccccc3[nH]2)c2nonc2c1[N+](=O)[O-] | -20.1%
19 | CNc1oc(/C=C/c2cccc(OC)c2)nc1C#N | 7.1%
20 | Cc1ccc2oc(Nc3nc(C)c(C)c(C)n3)nc2c1 | -0.374%
21 | Cc1ccc2nc(-c3cccnc3)oc2c1 | -8.52%
22 | CC(C)c1ccc(/C=N/Nc2ccc(C(=O)O)cc2)cc1 | 11.1%
23 | O=C(NCc1csc(-c2cccs2)n1)C1CCC1 | 2.31%
24 | CCOc1ccc2nc(NC(=O)Cc3cccs3)sc2c1 | -1.45%
25 | CC(C)S(=O)(=O)c1csc(C(=O)Nc2ccc(F)cc2)c1N | -19%
26 | C=CCn1c(C)cc(C2=NNC(=NC(C)(C)C)SC2)c1C | -28.7%
27 | C=CCN=C1NN=C(c2ccc3c(c2)OCCO3)CS1 | -45.7%
28 | O=C(NC1CC1)C1CCN(S(=O)(=O)c2ccc(Cl)c([N+](=O)[O-])c2)CC1 | -1.24%
29 | CC(C)CN=C(NS(=O)(=O)c1ccccc1)C(Cl)(Cl)Cl | -28.7%
30 | O=C(CN1CCCCC1)Nc1scc2c1c(=O)oc1ccccc12 | 0.369%
31 | CN1CCN(c2ccccc2NC(=O)c2ccc([N+](=O)[O-])o2)CC1 | -4.86%
32 | CC(C)C(=O)N1CCN(c2ccc(NC(=O)c3ccc([N+](=O)[O-])o3)cc2)CC1 | -42.2%
